# Compounds with a hit are over-represented: about 18% of the library has one in this group of screens.
# IL-1B inflam inh = inhibitors of inflammasome signaling (IL-1 beta secretion) | activity change, % at 57.5 µM | THP-1 LPS/ATP IL-1B secretion, AlphaLISA, 16 h; hits give low values | AID 743279 | 360,000 tested, 4.7% active; in the data active = activity change below about -50%; inconclusive = mostly about -30% to -49%; note: % is set by controls: 0 for no effect and ±100 for the full control effect
#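 Secreted IL-1B measured by AlphaLISA bead assay after 16 h compound exposure of THP-1 cells; compounds (final up to 57.5 uM) added 1 h before LPS (250 ng/mL) and ATP (1.25 mM) stimulation; lower signal means less secretion.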
# TDP1 block = inhibitors of human tyrosyl-DNA phosphodiesterase TDP1; AID 485290; recombinant TDP1, AlphaScreen DNA substrate cleavage; 350,000 tested, 0.28% active; Q9NUW8; Potency, µM (titrated, usually from 130 µM), without a hit: at the top dose activity change, negative = inhibition, usual class: inhibitors; note: potency is the fitted concentration of half-maximal effect; % is set by controls: 0 for no effect and ±100 for the full control effect; nearly all actives have a fitted effect of over 40% in size
# Target sequence (Q9NUW8 whole entry, looked up): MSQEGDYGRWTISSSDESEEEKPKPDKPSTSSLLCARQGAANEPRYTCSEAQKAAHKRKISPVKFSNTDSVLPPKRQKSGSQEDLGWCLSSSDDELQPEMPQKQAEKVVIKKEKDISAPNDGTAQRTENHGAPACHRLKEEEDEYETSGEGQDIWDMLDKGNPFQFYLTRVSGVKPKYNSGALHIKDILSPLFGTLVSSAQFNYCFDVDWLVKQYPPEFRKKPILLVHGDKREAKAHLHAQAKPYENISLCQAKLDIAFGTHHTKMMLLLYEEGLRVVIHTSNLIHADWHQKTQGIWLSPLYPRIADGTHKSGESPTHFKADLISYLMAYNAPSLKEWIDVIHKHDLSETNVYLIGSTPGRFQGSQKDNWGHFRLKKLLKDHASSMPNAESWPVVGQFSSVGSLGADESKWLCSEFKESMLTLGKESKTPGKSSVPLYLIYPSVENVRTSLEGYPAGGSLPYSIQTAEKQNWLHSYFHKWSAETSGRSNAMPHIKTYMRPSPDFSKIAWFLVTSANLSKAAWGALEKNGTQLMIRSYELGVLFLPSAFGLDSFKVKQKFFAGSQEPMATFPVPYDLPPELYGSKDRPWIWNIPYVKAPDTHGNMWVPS
#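 Signal: AlphaScreen proximity between streptavidin donor and anti-FITC acceptor beads on intact substrate. Reaction: Tdp1 1 nM, substrate 15 nM final, 5 min RT after 15 min compound preincubation.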
# HepG2 viability = kills HepG2 cells in TGF-b inhibitor counter-screen; HepG2 CAGA-GFP viability, ATP luminescence, 18 h; Potency, µM (top dose mostly 46.1 µM), for inactives: at the highest dose activity change, negative = cytotoxicity, hits mostly cytotoxic; 410,000 tested, 0.76% active; note: potency is the fitted concentration of half-maximal effect
#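 CellTiter-Glo luminescence gave cytotoxicity after 18 hours at 37 degrees C. The cells were HepG2 CAGA-GFP in 1% FBS DMEM, stimulated with 500 pg/mL TGF-beta after compound addition. %Activity was normalised to no-cell wells (complete cell-killing) and DMSO (no toxicity), and curves were fitted and classified.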
# TGFb SMAD3 inh = blocks TGF-b signaling; HepG2 CAGA-GFP TGF-b/SMAD3 reporter, GFP fluorescence, 18 h; TGF-beta stimulated, 500 pg/mL final; Potency, µM (top dose mostly 46.1 µM), for the others: top-dose activity, negative = inhibition, most hits filed as inhibitors; 410,000 tested, 1.2% active; AID 588855; note: potency is the fitted concentration of half-maximal effect; % is set by controls: 0 for no effect and ±100 for the full control effect; nearly all actives have a fitted effect of over 65% in size
#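 Using HEPG2 CAGA-GFP reporter cells at 1000 cells/well, we pinned test compounds, stimulated with recombinant TGF-beta (500 pg/mL final) and measured total well GFP after 18 h.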
# TDP1 cell CPT = DT40-hTDP1 cell growth loss with CPT. Potency, µM (doses to about 46.2 µM), for the others: at the highest dose activity change, negative = growth inhibition, most hits filed as inhibitors. 420,000 tested, 12% active. chicken DT40 Tdp1-/-;hTDP1 cells + 20 nM CPT, ATP luminescence, 48 h. AID 686979; note: potency is the fitted concentration of half-maximal effect; % is set by controls: 0 for no effect and ±100 for the full control effect; nearly all actives have a fitted effect of over 55% in size
#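 Chicken DT40 Tdp1-/- cells stably complemented with human TDP1 were seeded at 400 cells/well in medium containing 20 nM camptothecin, exposed to pin-transferred compounds, and grown at 37 °C for at least 48 hr. Viability was read as ATP luminescence.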
# TDP1 cell noCPT = qHTS for Inhibitors of human tyrosyl-DNA phosphodiesterase 1 (TDP1): qHTS in cells in absence of CPT | DT40 Tdp1-/- hTDP1 cells, no CPT, ATP luminescence, 48 h | Potency, µM (top dose mostly 46.2 µM), for the others: top-dose activity change, negative = growth inhibition, most hits filed as inhibitors | 420,000 tested, 15% active | AID 686978, 2013; note: potency is the fitted concentration of half-maximal effect; % is set by controls: 0 for no effect and ±100 for the full control effect; nearly all actives have a fitted effect of over 55% in size
#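 Cells were dispensed at 400 per well, compounds added by pin tool, plates incubated ≥48 hr at 37 °C, then CellTiter-Glo added for 30 min at room temperature before luminescence reading. Line: DT40 Tdp1-/- complemented with hTDP1; camptothecin omitted.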
# * hit, by the source's call; i = inactive; ? = inconclusive; nt = no result given. Unless noted, calls come from the whole dose curve; as a rule, active = well fitted curve in the direction sought with a large enough effect; inconclusive = small, poorly fitted or top-dose-only effect, or another doubt; inactive = no such curve, though single readings can be large; an effect the other way counts as inactive or inconclusive.
SMILES,IL-1B inflam inh,TDP1 block,HepG2 viability,TGFb SMAD3 inh,TDP1 cell CPT,TDP1 cell noCPT
Cc1nc(-c2cnn(-c3ccccc3)c2)c2cc(C)oc2n1,-16.3,3.3%,-2.3%,-2.3%,?,18.4µM*
CN(C(=O)CCCN1C(=O)c2ccccc2C1=O)C1CCCCC1,18.1,2.2%,6.0%,-7.5%,2.1%,-0.2%
Cc1ccc(S(=O)(=O)CCC(=O)N2CCN(c3ccccc3F)CC2)cc1,20.4,-2.9%,-0.5%,0.2%,-1.2%,13.9%
O=S(=O)(Nc1ccc2c(c1)nc1n2CCN(Cc2ccccc2)C1)c1ccc(F)cc1,0.0,8.4%,-20.2%,3.1%,25.9µM*,?
CCOc1ccc(N(C)S(=O)(=O)c2ccc3[nH]cc(C(=O)NCCOC)c(=O)c3c2)cc1,4.3,4.6%,29.4%,0.5%,13µM*,?
O=C(NCc1ccccc1)C(c1cccc2ccccc12)n1c(=O)c(-c2ccco2)nc2ccccc21 (centres undefined),-4.6,nt,nt,nt,?,?
CCc1nc2ccc(C(=O)Nc3ccc(OC)c(OC)c3)cn2c1N(C)Cc1ccc(N(C)C)cc1,8.0,nt,-1.1%,16.3%,?,?
COc1ccc(C(C(=O)NC2CCCC2)n2c(CSCCOc3ccccc3)nc3ccccc32)cc1 (centres undefined),7.4,nt,nt,nt,?,?
CCOC(=O)c1ccc(NC(=O)c2cc3c(n(-c4ccc(C)cc4)c2=O)CC(C)(C)CC3=O)cc1,nt,nt,-21.9%,?,-4.8%,?
O=C(N/N=C/c1cccc2ccccc12)c1n[nH]c2c1CCCC2,59.9,-2.6%,-1.4%,-18.4%,4.61µM*,4.11µM*
Cc1ccc2c(c1)COc1c3ccc(C(=O)NCC4CC4)cc3nn1-2,3.5,2.4%,-14.2%,?,?,20.6µM*
COc1ccc(C(CNC(=O)c2oc3cc(C)c(Cl)cc3c2C)N2CCCCC2)cc1 (centres undefined),22.8,7.6%,7.5%,0.3%,13µM*,?
O=C(NCc1ccccc1Cl)C1CCC(=O)N(CCCN2CCCC2=O)C1 (centres undefined),i,0.7%,23.0%,12.6%,-2.0%,9.2%
Cc1cccc(N2NC(=O)/C(=C/c3ccc(-c4ccc(Cl)c(C(=O)O)c4)o3)C2=O)c1,1.1,11.2µM*,0.5%,1.6%,20.5%,-0.2%
CC1(C(=O)Nc2ccc3nc[nH]c3c2)CCN1C(=O)C/C=C/c1ccccc1 (centres undefined),-20.7,nt,-3.3%,-7.4%,?,?
CCCCNC(=O)COC(=O)c1ccc(SC)cc1OC,8.1,2.5%,-11.0%,2.7%,-14.9%,-0.5%
CC1CCN(S(=O)(=O)c2ccc3c(c2)c(=O)c(C(=O)NCc2ccc(Cl)cc2)cn3C)CC1,nt,2.3%,2.6%,5.7%,-27.0%,4.61µM*
CC(=O)Nc1cccc(C(=O)Nc2ccccc2N2CCOCC2)c1,13.0,5.7%,7.8%,25.0%,?,25.9µM*
O=C(OC(C(=O)NCc1ccc(F)cc1)c1ccccc1)c1ccco1 (centres undefined),-5.5,nt,-18.9%,-11.4%,16.2%,-16.8%
Cc1noc(C)c1COC(=O)c1csc2c1CCCC2,74.7,nt,-34.2%,-4.2%,9.4%,-18.6%
Cc1ccc(CSC2=Nc3ccccc3C3=NC(CC(=O)NCc4cccs4)C(=O)N23)cc1 (centres undefined),nt,0.5%,-17.4%,?,16.4µM*,16.4µM*
O=C(Nc1ccc(F)cc1)C1CCN(c2nc3ccccc3nc2C(F)(F)F)CC1,nt,0.0%,-23.6%,-16.2%,?,?
COc1ccc(NC(=O)CN(C)C(=O)c2cccc(-n3cccc3)c2)cc1,-10.9,2.51µM*,3.6%,-5.8%,-28.8%,-28.3%
Cc1ccc(C(=O)Nc2ccc3oc(-c4cccnc4)nc3c2)c(Cl)c1,nt,nt,-0.1%,-4.8%,-27.7%,-23.3%
O=C(/C=C/c1ccccc1)Nc1cccc(S(=O)(=O)Nc2ccccc2F)c1,-54.0*,7.7%,-35.5%,0.0%,14.6µM*,14.6µM*
SMILES,IL-1B inflam inh,TDP1 block,HepG2 viability,TGFb SMAD3 inh,TDP1 cell CPT,TDP1 cell noCPT
O=C(CSc1ncn(-c2ccccc2)n1)Nc1nc2ccccc2s1,-4.8,7.6%,-17.3%,1.5%,-19.3%,5.3%
Cn1c(=N)n(CC(O)c2cccc3ccccc23)c2ccccc21 (centres undefined),?,-1.2%,-45.9%,?,14.6µM*,13µM*
N#Cc1ccsc1NC(=O)CN1CCN(S(=O)(=O)c2ccc3ccccc3c2)CC1,19.1,4.5%,7.4%,-10.9%,?,16.4µM*
Cc1ccccc1-c1cc(C(=O)NCc2ccc3c(c2)OCO3)n(CC2CC(c3cccnc3)=NO2)n1 (centres undefined),1.6,2.5%,-4.2%,-4.0%,?,?
Cc1ccc(N2CCN(C3=NC(=O)C(Cc4ccccc4)S3)CC2)cc1 (centres undefined),4.1,4.2%,-2.2%,-19.2%,29.1µM*,23.1µM*
CCOC(CNC(=O)c1cccn2c(=O)c3cc(Cl)ccc3nc12)OCC,-6.4,8.0%,-21.5%,-5.2%,11.6µM*,13µM*
COc1ccccc1CNC(=O)C1CCCN(c2nnc(-n3c(C)ccc3C)s2)C1 (centres undefined),nt,2.5%,-14.4%,?,16.4µM*,?
CCOC(=O)c1ccc(NC(=S)N2CCN(S(C)(=O)=O)CC2)cc1,-11.2,-2.0%,9.0%,7.4%,-6.3%,0.0%
CCCc1nn2c(=O)cc(COC(=O)c3cccs3)nc2s1,nt,1.9%,-5.9%,-7.9%,-28.6%,?
Cc1c(NC(=O)Nc2ccc(C(C)(C)C)cc2)c(=O)n(-c2ccccc2)n1C,47.6,nt,-8.5%,0.0%,-3.1%,-26.7%
CCCCCCCCCCOC(=O)C[N+](C)(C)C/C=C(/C)Cl,?,0.0%,-20.8%,-2.2%,8.2µM*,3.66µM*
CCC(Sc1nc(-c2ccccc2F)nc2c1Cc1c(CO)cnc(C)c1O2)C(=O)Nc1cc(C)ccc1C (centres undefined),nt,-2.6%,-28.6%,0.2%,-10.5%,0.1%
Cc1c(C(=O)N/N=C/c2ccc(Cl)cc2)[nH]c2ccc(Cl)cc12,55.6,5.4%,10µM*,2µM*,0.82µM*,0.92µM*
COc1ccc(NC(=O)CSc2nc(=O)n(CCN(C)C)c3c2CCCC3)cc1OC,-6.1,1.0%,-21.6%,10.7%,-4.0%,-0.2%
Cc1ccc(C(=O)OCC(=O)NCc2ccc(F)cc2)o1,30.8,-2.6%,7.8%,2.2%,-0.2%,5.6%
Cc1ccc(Cn2ncc3c(N4CCN(Cc5ccc(Cl)cc5)CC4)ncnc32)cc1,13.5,6.0%,-2.5%,-15.8%,18.4µM*,16.4µM*
COC(=O)[C@]1(C)N[C@H](c2ccc(-c3ccccc3)cc2)[C@@H]2C(=O)N(C)C(=O)[C@@H]21,-2.4,-1.7%,-7.0%,11.9%,?,?
CCOc1ccc(NC(=O)Cn2c(=O)n(Cc3ccccc3)c(=O)c3c4c(sc32)CN(C(C)=O)CC4)cc1,nt,5.9%,-41.2%,-24.5%,?,?

# Assay outcomes as filed in PubChem BioAssay.
